Most compounds without a hit are left out; they make up all but 7.5% or so of the library.
NPC1 promoter act – activators of NPC1 promoter. Huh7 NPC1 promoter luciferase reporter, 24 h. Potency, µM (doses to about 9.22 µM), for inactives: at the highest dose activation, actives largely listed as activators. 2.4% of 320,000 active. AID 485313; also: % of control where 0% means no effect; nearly all actives have a fitted effect of over 60% in size
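Cells: Huh7 expressing luciferase under the NPC1 promoter, 1500/well. Seeded 2 h, compound added, incubated 24 h at 37 °C. Luciferase reagent, 10 min ambient, then luminescence.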
SMN2 splice up – enhancers of SMN2 splice variant expression; HEK293 SMN2-luciferase splicing reporter, luminescence, 30-36 h; Potency, µM (highest dose often 46.1 µM), inactives show top-dose activity change, positive = activation, hits mostly activators; 2.8% of 210,000 active; also: % of control where 0% means no effect; nearly all actives have a fitted effect of over 55% in size
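HEK293 cells carry an SMN2 minigene-luciferase reporter in which exon 7 inclusion puts luciferase in frame. Cells were seeded at 2000 cells/well, attached for 10-12 hours, then exposed to compounds for 30-36 hours at 37C before ONE-Glo luminescence.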
ELG1 genotoxic – induces genotoxicity in HEK293T cells with luciferase-tagged ELG1; HEK293T ELG1-luciferase reporter, luminescence, 16 h; Potency, µM (titrated, usually from 46 µM), for the others: top-dose activity change, positive = activation, hits mostly activators; 1.3% of 330,000 active; AID 504466; also: % of control where 0% means no effect; nearly all actives have a fitted effect of over 60% in size
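HEK293T cells expressing luciferase-tagged ELG1 were exposed to compound or DMSO vehicle for 16 hr at 37 °C and 5% CO2. Luciferase activity was then measured with ONE-Glo after 30 min at room temperature.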
Rab9 promoter act – Rab9 promoter activation; AID 485297; Huh7 Rab9 promoter-luciferase reporter, luminescence, 24 h; Potency, µM (top dose mostly 9.22 µM), for inactives: at the highest dose activation, negative = inhibition, actives largely listed as activators; 2.8% of 320,000 active; also: % of control where 0% means no effect; nearly all actives have a fitted effect of over 60% in size
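Huh7 cells stably carrying a Rab9 promoter-luciferase reporter, 1500 cells per well in OP-MEM I with 10% FBS, treated with compound 24 hours at 37C. Luciferase activity read by luminescence after 10 minutes with Amplite reagent.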
FLuc counter – inhibits or activates purified firefly luciferase, miR-21 counter-screen; Potency, µM (series often up to 57.5 µM), inactives show at the highest dose activity change, negative = inhibition, most hits filed as inhibitors; AID 588342; 6.9% of 360,000 active; purified FLuc, Km substrates, luminescence inhibition;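 also: plate controls were vehicle for no effect and reference inhibitor for full effect; nearly all actives have a fitted effect of over 55% in size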
Target sequence (P08659 whole entry, looked up): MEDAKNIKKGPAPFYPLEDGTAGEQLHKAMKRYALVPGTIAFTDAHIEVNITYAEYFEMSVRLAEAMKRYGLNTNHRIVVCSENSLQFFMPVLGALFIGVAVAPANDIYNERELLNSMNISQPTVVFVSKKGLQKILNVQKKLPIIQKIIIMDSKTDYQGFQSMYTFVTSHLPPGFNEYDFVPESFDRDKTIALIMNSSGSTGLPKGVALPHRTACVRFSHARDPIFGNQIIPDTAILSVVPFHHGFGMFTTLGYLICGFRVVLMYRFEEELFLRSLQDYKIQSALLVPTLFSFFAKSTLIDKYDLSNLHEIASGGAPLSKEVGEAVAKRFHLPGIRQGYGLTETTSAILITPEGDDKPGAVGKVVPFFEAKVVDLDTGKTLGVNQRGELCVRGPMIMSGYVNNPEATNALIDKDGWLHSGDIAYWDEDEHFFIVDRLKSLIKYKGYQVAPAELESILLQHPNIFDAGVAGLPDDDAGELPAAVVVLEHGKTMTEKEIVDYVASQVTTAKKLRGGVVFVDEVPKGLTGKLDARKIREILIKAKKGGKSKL
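Purified P. pyralis luciferase (10nM final) with 10uM D-luciferin and 10uM ATP (Km levels) in 50mM Tris acetate pH 7.5, 10mM Mg acetate, 0.01% Tween-20, 0.05% BSA; qHTS 6-point titration, ~60 µM downward; luminescence read.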
Numbers without * were called inactive; [ ] = another dose, or the depositor's remark. Calls follow the shape of the dose curve; as a rule, active = well fitted curve in the direction sought with a large enough effect; inconclusive = small, poorly fitted or top-dose-only effect, or another doubt; inactive = no such curve, though single readings can be large; an effect the other way counts as inactive or inconclusive. Potency is read from the fitted curve at half-maximal effect.

Results for O=C(O)c1cc(N/N=C/c2ccc(N3CCOCC3)cc2)ccc1Cl ?
NPC1 promoter act: inconclusive; ELG1 genotoxic: inconclusive; Rab9 promoter act: inconclusive; FLuc counter: 0.6µM*

How did CC(C)(C)c1ccc(/C=N/NC(=O)c2ccccn2)cc1 do in these assays?
NPC1 promoter act: 0.32µM*; ELG1 genotoxic: inconclusive; Rab9 promoter act: 0.89µM*; FLuc counter: 0.38µM*

What do the screens show for `COc1ccc(/C=C/c2cc(OC)c(OC)cc2CC[N+](C)(C)C)cc1`?
SMN2 splice up: 0%

Results for CC1CCCC(NC(=S)Nc2cccc(S(=O)(=O)N(C)C)c2)C1C (configuration not stated) ?
NPC1 promoter act: -3%; SMN2 splice up: -2%; ELG1 genotoxic: -9%; Rab9 promoter act: -9%; FLuc counter: 3%

Results for CC(C)(C)c1ccc(C(=O)Nc2ccc(C(=O)NCc3cccnc3)cc2)cc1 ?
NPC1 promoter act: 4%; ELG1 genotoxic: -21%; Rab9 promoter act: 15%; FLuc counter: 12µM*

What do the screens show for `Cc1ccc(S(=O)(=O)N2CCN(Cc3ccc4c(c3)OCO4)CC2)cc1`?
SMN2 splice up: -39%; FLuc counter: 2%

Results for Cc1ccc(NC(=O)Cn2nnc(-c3ccc4c(c3)OCO4)n2)cc1F ?
NPC1 promoter act: -1%; ELG1 genotoxic: -1%; Rab9 promoter act: 4%; FLuc counter: 2%

What do the screens show for `CN1CCN(CC(=O)N(C)c2nc(-c3ccccc3)cs2)CC1`?
NPC1 promoter act: 4µM*; SMN2 splice up: -35%; ELG1 genotoxic: inconclusive; Rab9 promoter act: 2.8µM*; FLuc counter: 15µM*

How did CC1=NN(c2ccccc2)C(=O)C1C(=O)C(=O)Nc1ccc(F)cc1 (configuration not stated) do in these assays?
NPC1 promoter act: inconclusive; ELG1 genotoxic: inconclusive; Rab9 promoter act: 3.2µM*; FLuc counter: 9.5µM*

How did Cc1cccc(NC(=O)Cn2cc(S(=O)(=O)N3CCCC3)c(S(=O)(=O)N3CCCC3)c2)c1C do in these assays?
FLuc counter: -5%

What do the screens show for `Cc1ccc(NC(=O)c2cc(S(=O)(=O)N3CCc4ccccc43)cn2C)c(Cl)c1`?
FLuc counter: -8%

How did COc1cccc(C(=O)/C=C/Nc2cccc(O)c2)c1 do in these assays?
NPC1 promoter act: inconclusive; SMN2 splice up: -6%; ELG1 genotoxic: 2.3µM*; Rab9 promoter act: inconclusive; FLuc counter: 0.21µM*

What do the screens show for `Cc1cc(C)c2nc(NNC(=O)c3cc(=O)c4ccccc4o3)sc2c1`?
NPC1 promoter act: 1%; ELG1 genotoxic: 3%; Rab9 promoter act: 15%; FLuc counter: 13µM*

What do the screens show for `Nc1ccc(O)c2c(=O)cc(-c3ccccc3Cl)oc12`?
NPC1 promoter act: 2.8µM*; SMN2 splice up: 11µM*; ELG1 genotoxic: inconclusive; Rab9 promoter act: 2.8µM*; FLuc counter: 2.7µM*

How did COc1ccc(C(C)=O)c(O)c1 do in these assays?
SMN2 splice up: -7%

What do the screens show for `N#Cc1ccc(CS(=O)(=O)c2nnnn2-c2ccccc2)cc1`?
SMN2 splice up: 7%

What do the screens show for `CC(=O)c1ccc2c(c1)OCCOCCOCCOCCOCCO2`?
NPC1 promoter act: -7%; ELG1 genotoxic: -2%; Rab9 promoter act: -2%; FLuc counter: -4%

Results for Cc1ccc(S(=O)(=O)c2c(Nc3ccccc3)sc(C(=O)c3ccc4c(c3)OCO4)c2N)cc1 ?
FLuc counter: -1%

How did Cc1cn([C@H]2C[C@H](O)[C@@H](COC(N)=O)O2)c(=O)[nH]c1=O do in these assays?
SMN2 splice up: -15%[9.22 µM]

What do the screens show for `O=C(/C=C/c1ccccc1)N1CCC[C@H]1CO`?
NPC1 promoter act: -1%; SMN2 splice up: -8%; ELG1 genotoxic: 4%; Rab9 promoter act: 0%; FLuc counter: -22%

How did COC(=O)c1cc(OC)c(OC)cc1NC(=S)N1CCN(c2ccccn2)CC1 do in these assays?
NPC1 promoter act: 1%; SMN2 splice up: 16%; ELG1 genotoxic: -6%; Rab9 promoter act: 0%; FLuc counter: -3%

How did N=C1S/C(=C\c2ccco2)C(=O)N1c1nccs1 do in these assays?
NPC1 promoter act: inconclusive; SMN2 splice up: -36%; ELG1 genotoxic: inconclusive; Rab9 promoter act: inconclusive; FLuc counter: 11µM*

What do the screens show for `COc1ccc(OCc2csc(N)n2)cc1`?
NPC1 promoter act: inconclusive; SMN2 splice up: 13µM*; ELG1 genotoxic: inconclusive; Rab9 promoter act: 2.8µM*; FLuc counter: inconclusive

Results for CN1C(=O)C2(SCC(=O)N2c2ccc(F)cc2)c2ccccc21 (configuration not stated) ?
FLuc counter: 5%

Results for Cc1c(-c2nc(-c3cccnc3)no2)cccc1[N+](=O)[O-] ?
NPC1 promoter act: 30%; SMN2 splice up: 21%; ELG1 genotoxic: inconclusive; Rab9 promoter act: 16%; FLuc counter: inconclusive

Results for Cc1ccc(N2CCN(CCc3nc4cc(NC(=O)c5ccco5)ccc4n3C)CC2)cc1 ?
NPC1 promoter act: -2%; SMN2 splice up: -32%; ELG1 genotoxic: -16%; Rab9 promoter act: 1%; FLuc counter: -6%

How did CCC(CO)NCC(O)COCc1ccc2c(c1)OCO2 (configuration not stated) do in these assays?
NPC1 promoter act: -3%; SMN2 splice up: -29%; ELG1 genotoxic: 0%; Rab9 promoter act: 3%; FLuc counter: 3%

How did COc1ccccc1NC(=O)C1=C(C)Nc2nc(-c3ccco3)nn2C1c1ccccc1F (configuration not stated) do in these assays?
SMN2 splice up: -9%; FLuc counter: -5%

Results for Nc1c(C(=O)Nc2ccc3c(c2)OCCO3)nnn1Cc1cccc(F)c1 ?
NPC1 promoter act: 3.5µM*; ELG1 genotoxic: inconclusive; Rab9 promoter act: 3.2µM*; FLuc counter: inconclusive

Results for Cc1nn(-c2ccccc2)c(Cl)c1/C=N/NC(=O)c1cccnc1 ?
NPC1 promoter act: 0%; SMN2 splice up: inconclusive; ELG1 genotoxic: 9%; Rab9 promoter act: 1%; FLuc counter: 13µM*

How did CC(C)CCNC(=O)CN(C(=O)CCC(=O)Nc1nccs1)c1ccc2c(c1)OCCO2 do in these assays?
NPC1 promoter act: 1%; ELG1 genotoxic: 21µM*; Rab9 promoter act: 2%; FLuc counter: inconclusive

How did O=C(O)c1ccc(-c2nc(-c3ccccc3)cs2)cc1 do in these assays?
NPC1 promoter act: 1.4µM*; SMN2 splice up: 10µM*; ELG1 genotoxic: 7%; Rab9 promoter act: 1µM*; FLuc counter: 6µM*

Results for Cc1ccc(/C=C/C(=O)Nc2ncc(C)s2)o1 ?
NPC1 promoter act: 3.5µM*; SMN2 splice up: 3.2µM*; ELG1 genotoxic: inconclusive; Rab9 promoter act: 2.8µM*; FLuc counter: 1.9µM*
